# Reference: PubChem BioAssay (EPA / NIEHS)
# Several values for one entry are separate records, joined by “and”; a condition that tells them apart may be missing. Equal values may be shown once. Records with an inconclusive call do not appear. The source holds several records for some structures; these can differ, active in one and inactive in another. Activity calls are given as the source filed them. How the source made its calls, unless noted: active means hit-call score of the fitted dose curve at least 0.9, where 1 is the maximum; inactive means score below 0.9.
# Columns and labels:
# [1] = target: Oxysterols receptor LXR-alpha (Homo sapiens) (UniProt Q13133); assay: ATG_LXRa_TRANS: Attagene TRANS-FACTORIAL HepG2 Assay for human Liver X Receptor alpha (LXRa) (AID 2282980; active means hit-call score of the fitted dose curve at least 0.9, where 1 is the maximum); conditions: HepG2 Attagene TRANS reporter, LXRa transactivation
# Outline: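 HepG2 cells transiently transfected with GAL4-UAS reporter units for chimeric NR-Gal4 proteins, exposed to chemicals for 24 h. Reporter mRNA quantified by RT-PCR and capillary electrophoresis; gain of signal fitted relative to DMSO.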
# [2] = target: Oxysterols receptor LXR-beta (Homo sapiens) (UniProt P55055); assay: ATG_LXRb_TRANS: Attagene TRANS-FACTORIAL HepG2 Assay for human Liver X Receptor beta (LXRb) (AID 2282981; active means hit-call score of the fitted dose curve at least 0.9, where 1 is the maximum); conditions: HepG2 Attagene TRANS GAL4-LXRb reporter, mRNA
# Outline: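 Liver-derived HepG2 cells transfected with Gal4-responsive reporters were dosed for 24 h. Activation was scored as rise in reporter mRNA, by RT-PCR and capillary electrophoresis, above DMSO baseline.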
# [3] = target: Hepatocyte nuclear factor 4-alpha (Homo sapiens) (UniProt P41235); assay: ATG_HNF4a_TRANS: Attagene TRANS-FACTORIAL HepG2 Assay for human Hepatocyte Nuclear Factor 4 alpha (HNF4a) (AID 2282982; active means hit-call score of the fitted dose curve at least 0.9, where 1 is the maximum); conditions: HepG2 HNF4a transactivation reporter, mRNA readout
# Outline: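 Using HepG2 liver cells transfected with GAL4-UAS reporter units, chemical-induced mRNA increases were assessed after 24 hours. Fluorescent RT-PCR fragments were separated by capillary electrophoresis and compared with DMSO negative controls.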
# [4] = ATG_M_06_TRANS: Attagene TRANS-FACTORIAL HepG2 Assay for M06 Transcription Factor (Internal Marker) (AID 2282983; active means hit-call score of the fitted dose curve at least 0.9, where 1 is the maximum); conditions: HepG2 Attagene TRANS M06 internal marker reporter
# Outline: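 mRNA levels of a reporter transcript, quantified as FAM fluorescence on capillary electrophoresis, served as readout. HepG2 cells expressing exogenous GAL4-chimera reporter constructs were exposed for 24 h. Gain of signal over DMSO was evaluated.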
# [5] = ATG_M_32_TRANS: Attagene TRANS-FACTORIAL HepG2 Assay for M32 Transcription Factor (Internal Marker) (AID 2282984; active means hit-call score of the fitted dose curve at least 0.9, where 1 is the maximum;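 further: transcript level of a background control reporter unit measured by RT-PCR and capillary electrophoresis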); conditions: HepG2 Attagene TRANS M32 internal marker reporter
# Outline: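 Fluorescence-detected mRNA induction, HepG2 liver cells, 24 h after dosing. Multiple GAL4-UAS reporter units introduced by transient transfection; background-control endpoint analysed for gain of signal against DMSO.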
# [6] = target: Transcriptional activator Myb (Homo sapiens) (UniProt P10242); assay: ATG_Myb_CIS: Attagene CIS-FACTORIAL HepG2 Assay for human Myeloblastosis (Myb) Proto-Oncogene Transcription Factor (AID 2282986); conditions: HepG2 Attagene CIS-FACTORIAL Myb reporter transcription; actives raise or lower the signal
# Outline: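 HepG2 cells were transiently transfected with cis-regulated multiple reporter transcription units reflecting endogenous Myb activity, then exposed to compound for 24 hours. Reporter mRNA was measured by RT-PCR with capillary electrophoresis; bidirectional fitting versus DMSO baseline.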
# [7] = target: Nuclear respiratory factor 1 (Homo sapiens) (UniProt Q16656); assay: ATG_NRF1_CIS: Attagene CIS-FACTORIAL HepG2 Assay for human Nuclear Respiratory Factor 1 (NRF1) Orphan Gene (AID 2282987); conditions: HepG2 NRF1 cis-element reporter, Attagene multiplex; actives raise or lower the signal
# Outline: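 HepG2 cells transiently transfected with multiple reporter transcription units under cis-regulatory promoter control, so endogenous transcription-factor activity is read. After 24 h compound exposure, reporter mRNA quantified by RT-PCR, fluorescent labelling, HpaI digestion and capillary electrophoresis; bidirectional fitting versus DMSO.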
# [8] = ATG_NFI_CIS: Attagene CIS-FACTORIAL HepG2 Assay for human Nuclear Factor I (NFI) (AID 2282989); conditions: HepG2 cis-regulatory reporter, NFI response element transcription; actives raise or lower the signal
# Outline: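 Read-out: reporter mRNA via RT-PCR plus capillary electrophoresis with fluorescence detection. Transiently transfected HepG2 (endogenous TF activity on cis promoters), 24 h compound exposure; gain or loss of signal fitted against DMSO.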
# [9] = ATG_NF_kB_CIS: Attagene CIS-FACTORIAL HepG2 Assay for human Nuclear Factor Kappa B (NF-kB) (AID 2282991); conditions: HepG2 Attagene cis-factorial NF-kB reporter mRNA; actives raise or lower the signal
# Outline: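 HepG2 cells transiently transfected with multiplexed cis-element reporter units measuring endogenous transcription factor activity; reporter mRNA read 24 h after dosing by RT-PCR, fluorescent labelling, HpaI digestion and capillary electrophoresis. Bidirectional fit against DMSO baseline.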
# [10] = ATG_Oct_MLP_CIS: Attagene CIS-FACTORIAL HepG2 Assay for human Octamer-Binding Transcription Factor (Oct) (AID 2282993); conditions: HepG2 Attagene cis-factorial Oct reporter, mRNA; actives raise or lower the signal
# Outline: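 Read-out: reporter mRNA via RT-PCR plus capillary electrophoresis of 6-FAM-labelled fragments. Transiently transfected HepG2, 24 h exposure, endogenous TF activity on cis elements. Gain or loss of signal fitted relative to DMSO.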
# [11] = BSK_3C_TissueFactor: BioMAP Diversity Plus: 3C Assay for Tissue Factor Biomarker Activity (AID 2282997); conditions: BioMAP 3C HUVEC, tissue factor biomarker readout; actives raise or lower the signal
# Outline: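 Tissue Factor measured by ELISA, 24 h after treatment of primary HUVEC in the BioMAP 3C setting.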
# [12] = BSK_3C_uPAR: BioMAP Diversity Plus: 3C Assay for Urokinase-type plasminogen activator receptor (uPAR) Biomarker Activity (AID 2282998); conditions: BioMAP 3C HUVEC, uPAR biomarker ELISA; actives raise or lower the signal
# Outline: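 HUVEC primary cells; 24 h post-dose; uPAR by ELISA; gain or loss of signal fitted bidirectionally vs DMSO baseline.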
# [13] = BSK_3C_VCAM1: BioMAP Diversity Plus: 3C Assay for Vascular cell adhesion molecule 1 (VCAM1) Biomarker Activity (AID 2282999); conditions: BioMAP 3C HUVEC, VCAM1 ELISA, cytokine-stimulated; actives raise or lower the signal
# Outline: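 Vascular primary endothelium (human umbilical vein) was exposed to chemicals and assayed 24 h later. VCAM-1 levels came from ELISA, with DMSO serving as baseline for bidirectional fitting.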
# [14] = BSK_4H_Eotaxin3: BioMAP Diversity Plus: 4H Assay for Eotaxin 3 Biomarker Activity (AID 2283000); conditions: primary human endothelial cells (HUVEC); actives raise or lower the signal;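 on outcome: CCL26 protein level quantified by ELISA in parallel with SRB cytotoxicity check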
# Outline: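 Eotaxin-3 (CCL26) levels were measured by ELISA in HUVEC primary cultures 24 h post-dosing. Gain or loss of signal was fitted in both directions, with DMSO serving as baseline and negative control.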
# [15] = target: Nuclear receptor subfamily 4 group A member 2 (Homo sapiens) (UniProt P43354); assay: ATG_NURR1_TRANS: Attagene TRANS-FACTORIAL HepG2 Assay for human Nuclear Receptor Related Protein 1 (NURR1) (AID 2282985; active means hit-call score of the fitted dose curve at least 0.9, where 1 is the maximum); conditions: HepG2 Attagene TRANS reporter, mRNA readout
# Outline: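 Chimeric NR-Gal4 proteins were expressed in human HepG2 cells bearing GAL4-UAS reporter units, and induced reporter mRNA was quantified 24 h post-dosing by RT-PCR and capillary electrophoresis.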
# [16] = target: Myc proto-oncogene protein (Homo sapiens) (UniProt P01106); assay: ATG_Myc_CIS: Attagene CIS-FACTORIAL HepG2 Assay for human Myelocytomatosis (Myc) Proto-Oncogene Transcription Factor (AID 2282990); conditions: HepG2, Attagene cis-reporter transcription factor activity; actives raise or lower the signal
# Outline: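 DMSO-normalised, bidirectionally fitted reporter mRNA signal. HepG2 cells transfected with cis reporter constructs, treated 24 h; transcripts detected by RT-PCR, 6-FAM primer extension and CE.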
# [17] = target: Cellular tumor antigen p53 (Homo sapiens) (UniProt P04637); assay: ATG_p53_CIS: Attagene CIS-FACTORIAL HepG2 Assay for human p53 Transcription Factor (AID 2282994); conditions: HepG2 p53 cis-element reporter, Attagene mRNA; actives raise or lower the signal
# Outline: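 Endogenous p53 activity read in transiently transfected HepG2 from a cis-element-driven reporter transcript after 24 h exposure. RNA reverse-transcribed, PCR-amplified, fluorescently labelled and sized by capillary electrophoresis; gain or loss fitted against DMSO baseline.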
# [18] = target: Bile acid receptor (Homo sapiens) (UniProt Q96RI1); assay: ATG_FXR_TRANS: Attagene TRANS-FACTORIAL HepG2 Assay for Farnesoid X Receptor (FXR) (AID 2282979; active means hit-call score of the fitted dose curve at least 0.9, where 1 is the maximum;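 further: hits raise reporter mRNA above DMSO so AC50 marks FXR activation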); conditions: HepG2 Attagene TRANS FXR-GAL4 reporter transcription
# Outline: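 HepG2 cells were transiently transfected with GAL4-UAS reporters driven by chimeric NR-Gal4 proteins and dosed for 24 h. Reporter mRNA was quantified by RT-PCR, fluorescent labelling, HpaI digestion and capillary electrophoresis, with gain of signal scored versus DMSO.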
# [19] = ATG_NRF2_ARE_CIS: Attagene CIS-FACTORIAL HepG2 Assay for human Nuclear Factor Erythroid 2 Related Factor 2 (NFR2) response to Antioxidant Response Elements (ARE) (AID 2282992); conditions: HepG2 Attagene ARE/NRF2 reporter, transcription factor activity; actives raise or lower the signal
# Outline: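 Endogenous transcription factor activity read out as reporter transcript levels (RT-PCR plus capillary electrophoresis, fluorescence) in transiently transfected HepG2 cells. Measured at 24 h after dosing; gain or loss of signal fitted versus DMSO.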
# Sequence of Transcriptional activator Myb (Homo sapiens) (P10242 whole entry, looked up): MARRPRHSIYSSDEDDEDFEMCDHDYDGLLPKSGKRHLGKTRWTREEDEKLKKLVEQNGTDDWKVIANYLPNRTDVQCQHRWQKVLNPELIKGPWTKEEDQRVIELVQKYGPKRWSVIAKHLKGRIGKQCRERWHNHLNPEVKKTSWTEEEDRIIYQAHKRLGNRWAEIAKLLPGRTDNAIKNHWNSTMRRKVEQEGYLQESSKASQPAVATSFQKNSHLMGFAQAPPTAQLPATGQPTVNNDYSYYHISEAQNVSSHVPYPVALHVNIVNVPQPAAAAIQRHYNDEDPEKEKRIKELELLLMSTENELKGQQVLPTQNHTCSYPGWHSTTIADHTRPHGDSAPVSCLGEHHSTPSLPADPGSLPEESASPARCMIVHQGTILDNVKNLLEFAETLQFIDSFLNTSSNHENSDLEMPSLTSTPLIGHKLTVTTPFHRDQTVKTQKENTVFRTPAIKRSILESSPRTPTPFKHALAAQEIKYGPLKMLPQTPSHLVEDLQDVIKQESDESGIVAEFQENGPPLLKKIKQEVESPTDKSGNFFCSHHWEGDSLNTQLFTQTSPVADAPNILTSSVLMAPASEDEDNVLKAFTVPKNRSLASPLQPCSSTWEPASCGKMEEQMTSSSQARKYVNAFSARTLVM
# Sequence of Hepatocyte nuclear factor 4-alpha (Homo sapiens) (P41235 whole entry, looked up, the tested form may be a part): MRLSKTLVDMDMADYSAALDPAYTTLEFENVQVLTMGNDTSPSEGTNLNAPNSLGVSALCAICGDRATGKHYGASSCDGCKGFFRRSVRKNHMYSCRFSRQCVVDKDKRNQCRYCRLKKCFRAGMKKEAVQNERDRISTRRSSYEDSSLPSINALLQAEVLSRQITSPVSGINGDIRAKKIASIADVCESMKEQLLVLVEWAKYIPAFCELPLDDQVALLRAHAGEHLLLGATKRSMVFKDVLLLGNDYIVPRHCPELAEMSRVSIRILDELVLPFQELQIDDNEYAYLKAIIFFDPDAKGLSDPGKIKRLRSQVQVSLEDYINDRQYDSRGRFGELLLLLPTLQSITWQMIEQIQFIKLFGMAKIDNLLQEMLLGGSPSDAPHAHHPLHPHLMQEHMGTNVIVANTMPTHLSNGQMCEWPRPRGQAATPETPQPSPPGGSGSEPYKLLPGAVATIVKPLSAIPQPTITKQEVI
# Sequence of Oxysterols receptor LXR-alpha (Homo sapiens) (Q13133 whole entry, looked up, the tested form may be a part): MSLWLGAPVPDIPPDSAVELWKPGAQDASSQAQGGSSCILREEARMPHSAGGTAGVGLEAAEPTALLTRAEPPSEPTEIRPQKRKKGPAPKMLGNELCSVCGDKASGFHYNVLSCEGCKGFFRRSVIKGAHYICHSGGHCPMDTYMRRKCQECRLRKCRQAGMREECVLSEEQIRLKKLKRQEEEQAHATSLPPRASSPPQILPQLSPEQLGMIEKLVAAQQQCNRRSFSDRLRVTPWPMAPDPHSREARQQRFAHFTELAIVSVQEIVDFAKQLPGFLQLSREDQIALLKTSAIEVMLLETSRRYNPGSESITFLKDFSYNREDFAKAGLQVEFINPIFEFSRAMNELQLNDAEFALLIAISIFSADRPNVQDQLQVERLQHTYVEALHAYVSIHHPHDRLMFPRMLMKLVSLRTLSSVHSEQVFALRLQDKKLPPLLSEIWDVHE
# Sequence of Myc proto-oncogene protein (Homo sapiens) (P01106 whole entry, looked up): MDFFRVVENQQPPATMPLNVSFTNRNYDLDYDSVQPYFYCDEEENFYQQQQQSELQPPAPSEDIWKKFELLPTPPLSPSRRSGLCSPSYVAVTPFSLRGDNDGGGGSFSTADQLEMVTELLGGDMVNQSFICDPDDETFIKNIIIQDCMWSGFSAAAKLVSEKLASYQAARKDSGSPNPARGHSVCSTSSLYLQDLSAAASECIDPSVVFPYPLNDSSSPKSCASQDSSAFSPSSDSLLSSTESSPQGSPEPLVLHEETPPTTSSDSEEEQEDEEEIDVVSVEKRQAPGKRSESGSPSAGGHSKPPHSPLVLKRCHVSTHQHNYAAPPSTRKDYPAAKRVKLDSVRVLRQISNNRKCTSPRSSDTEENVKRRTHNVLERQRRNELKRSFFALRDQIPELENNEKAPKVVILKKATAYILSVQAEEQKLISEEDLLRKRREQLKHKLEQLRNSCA
# Sequence of Nuclear respiratory factor 1 (Homo sapiens) (Q16656 whole entry, looked up): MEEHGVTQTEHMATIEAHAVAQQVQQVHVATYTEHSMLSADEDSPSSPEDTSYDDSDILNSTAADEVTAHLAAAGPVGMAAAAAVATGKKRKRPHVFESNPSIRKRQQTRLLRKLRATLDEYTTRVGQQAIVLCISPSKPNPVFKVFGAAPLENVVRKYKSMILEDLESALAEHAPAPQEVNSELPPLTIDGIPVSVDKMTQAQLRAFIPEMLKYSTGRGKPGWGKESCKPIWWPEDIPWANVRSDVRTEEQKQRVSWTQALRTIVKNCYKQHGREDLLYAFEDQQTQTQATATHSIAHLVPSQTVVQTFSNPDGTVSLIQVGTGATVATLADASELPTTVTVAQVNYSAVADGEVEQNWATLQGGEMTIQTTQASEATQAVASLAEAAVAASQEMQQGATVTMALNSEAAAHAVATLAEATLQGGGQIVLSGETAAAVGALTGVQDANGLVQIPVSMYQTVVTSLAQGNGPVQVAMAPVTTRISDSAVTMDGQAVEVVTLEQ
# Sequence of Oxysterols receptor LXR-beta (Homo sapiens) (P55055 whole entry, looked up, the tested form may be a part): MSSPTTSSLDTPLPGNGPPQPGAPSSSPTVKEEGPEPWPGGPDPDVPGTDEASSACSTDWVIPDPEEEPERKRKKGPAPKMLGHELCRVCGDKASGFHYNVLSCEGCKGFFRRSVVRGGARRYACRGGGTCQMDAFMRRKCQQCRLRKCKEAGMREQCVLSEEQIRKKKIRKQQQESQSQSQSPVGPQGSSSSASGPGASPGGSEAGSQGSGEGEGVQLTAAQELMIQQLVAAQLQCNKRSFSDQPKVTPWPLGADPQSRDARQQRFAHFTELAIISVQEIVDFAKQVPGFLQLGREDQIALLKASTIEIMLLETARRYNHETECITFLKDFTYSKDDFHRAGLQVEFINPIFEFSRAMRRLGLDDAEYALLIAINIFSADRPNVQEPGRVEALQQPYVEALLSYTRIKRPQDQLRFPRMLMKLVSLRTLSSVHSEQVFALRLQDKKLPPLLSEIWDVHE
# Sequence of Cellular tumor antigen p53 (Homo sapiens) (P04637 whole entry, looked up): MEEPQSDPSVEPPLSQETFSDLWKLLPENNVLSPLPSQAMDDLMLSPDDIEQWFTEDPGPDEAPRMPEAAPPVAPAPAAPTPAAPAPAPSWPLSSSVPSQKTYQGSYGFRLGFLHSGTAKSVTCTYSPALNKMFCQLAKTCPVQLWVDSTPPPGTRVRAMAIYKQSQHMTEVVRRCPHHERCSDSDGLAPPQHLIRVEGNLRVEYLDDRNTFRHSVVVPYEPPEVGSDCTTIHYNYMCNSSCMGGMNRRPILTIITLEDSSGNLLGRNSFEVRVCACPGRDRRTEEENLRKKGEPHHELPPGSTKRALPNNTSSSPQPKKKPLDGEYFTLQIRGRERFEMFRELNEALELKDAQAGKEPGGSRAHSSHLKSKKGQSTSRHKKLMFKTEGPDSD
# Sequence of Nuclear receptor subfamily 4 group A member 2 (Homo sapiens) (P43354 whole entry, looked up, the tested form may be a part): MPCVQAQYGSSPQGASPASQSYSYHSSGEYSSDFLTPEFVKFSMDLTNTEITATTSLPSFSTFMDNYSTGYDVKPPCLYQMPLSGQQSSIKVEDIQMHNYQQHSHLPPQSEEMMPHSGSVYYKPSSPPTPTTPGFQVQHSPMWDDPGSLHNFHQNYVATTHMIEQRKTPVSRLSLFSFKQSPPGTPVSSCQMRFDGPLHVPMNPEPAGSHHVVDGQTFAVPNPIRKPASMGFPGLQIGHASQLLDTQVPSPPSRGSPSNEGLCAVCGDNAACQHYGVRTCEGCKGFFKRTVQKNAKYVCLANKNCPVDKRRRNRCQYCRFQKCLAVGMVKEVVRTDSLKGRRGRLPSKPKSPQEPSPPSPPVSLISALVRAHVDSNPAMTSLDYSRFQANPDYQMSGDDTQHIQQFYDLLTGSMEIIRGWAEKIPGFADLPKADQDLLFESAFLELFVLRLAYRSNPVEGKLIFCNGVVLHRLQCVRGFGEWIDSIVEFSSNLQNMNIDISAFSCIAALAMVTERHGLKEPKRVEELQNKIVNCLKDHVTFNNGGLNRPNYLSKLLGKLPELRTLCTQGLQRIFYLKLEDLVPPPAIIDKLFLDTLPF
# Sequence of Bile acid receptor (Homo sapiens) (Q96RI1 whole entry, looked up, the tested form may be a part): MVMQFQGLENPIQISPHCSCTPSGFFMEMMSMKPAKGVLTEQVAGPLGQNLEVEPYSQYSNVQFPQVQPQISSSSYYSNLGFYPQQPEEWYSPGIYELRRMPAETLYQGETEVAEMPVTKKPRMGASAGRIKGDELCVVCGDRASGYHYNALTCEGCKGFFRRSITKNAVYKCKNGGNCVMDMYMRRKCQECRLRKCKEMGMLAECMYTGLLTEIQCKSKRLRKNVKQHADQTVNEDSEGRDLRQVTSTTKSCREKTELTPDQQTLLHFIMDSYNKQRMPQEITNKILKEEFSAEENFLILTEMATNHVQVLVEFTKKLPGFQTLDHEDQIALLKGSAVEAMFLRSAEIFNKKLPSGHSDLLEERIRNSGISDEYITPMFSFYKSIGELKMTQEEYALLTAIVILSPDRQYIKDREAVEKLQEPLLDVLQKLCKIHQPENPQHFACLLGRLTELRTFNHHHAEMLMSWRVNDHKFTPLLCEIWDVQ
compound,measurement,setting,value
N#CSCSc1nc2ccccc2s1,outcome,[1],inactive
same,outcome,[2],inactive
same,AC50,[3],24.1 µM (active)
same,outcome,[3],inactive
same,outcome,[4],inactive
same,outcome,[5],inactive
same,outcome,[6],inactive
same,AC50,[7],16.7 µM (active)
same,outcome,[7],inactive
same,AC50,[8],15.4 µM (active) and 358 nM (active)
same,AC50,[9],3.07 µM (active)
same,outcome,[9],inactive
same,AC50,[10],14.5 µM (active)
same,outcome,[10],inactive
same,AC50,[11],3.33 µM (active) and 5.66 µM (active)
same,AC50,[12],2.04 µM (active) and 6.26 µM (active)
same,AC50,[13],6.63 µM (active) and 10.3 µM (active)
same,AC50,[14],2.64 µM (active) and 9.47 µM (active)
CN(C)C(=O)Nc1ccc(Cl)c(Cl)c1,outcome,[1],inactive
same,outcome,[2],inactive
same,outcome,[3],inactive
same,outcome,[4],inactive
same,outcome,[5],inactive
same,outcome,[15],inactive
same,outcome,[6],inactive
same,outcome,[7],inactive
same,outcome,[8],inactive
same,outcome,[16],inactive
same,AC50,[10],146 µM (active) and 30.3 µM (active)
same,outcome,[17],inactive
same,outcome,[11],inactive
same,outcome,[12],inactive
same,outcome,[13],inactive
same,outcome,[14],inactive
O=C(O)C1(C(=O)Nc2ccc(Cl)cc2Cl)CC1,outcome,[18],inactive
same,outcome,[1],inactive
same,outcome,[2],inactive
same,outcome,[3],inactive
same,outcome,[5],inactive
same,outcome,[6],inactive
same,outcome,[7],inactive
same,outcome,[8],inactive
same,outcome,[16],inactive
same,outcome,[9],inactive
same,AC50,[19],30.4 µM (active)
same,outcome,[10],inactive
same,outcome,[17],inactive
same,outcome,[11],inactive
same,outcome,[12],inactive
same,outcome,[13],inactive
same,outcome,[14],inactive
